Laboratory results as given in PubChem BioAssay (Tox21).
Results filed as inconclusive are left out. Active and inactive are the calls of the source. Unless noted, calls follow the shape of the full dose curve.

What was measured:
[1] = Nuclear factor erythroid 2-related factor 2/antioxidant responsive element (Nrf2/ARE) small molecule agonists: qHTS cell viability counter screen in human keratinocytes (AID 1919968; active = well fitted curve in the direction sought with a large enough effect in the repeat runs; an effect the other way counts as inactive or inconclusive; also: nearly all actives have a fitted effect of over 55% in size; also: potency is read from the fitted curve at half-maximal effect)
Outline: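 Cytotoxicity was multiplexed with the Nrf2/ARE luciferase assay in the same wells. Stably transfected HaCaT keratinocytes were treated with test compounds for 23 h at 37 C. Cell viability was then measured by CellTiter-Fluor fluorescence.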

[2] = Nuclear factor erythroid 2-related factor 2/antioxidant responsive element (Nrf2/ARE) small molecule agonists: luciferase reporter gene qHTS assay in human keratinocytes (AID 1919969); also: nearly all actives have a fitted effect of over 35% in size; also: potency is read from the fitted curve at half-maximal effect
[3] = target: Gonadotropin-releasing hormone receptor (Homo sapiens) (UniProt P30968); test: Human gonadotropin-releasing hormone receptor (GnRHR) small molecule agonists, calcium flux assay in GnRHR-HEK293 cells (AID 1920063); also: nearly all actives have a fitted effect of over 35% in size; also: potency is read from the fitted curve at half-maximal effect
Sequence of Gonadotropin-releasing hormone receptor (Homo sapiens) (P30968 whole entry, looked up): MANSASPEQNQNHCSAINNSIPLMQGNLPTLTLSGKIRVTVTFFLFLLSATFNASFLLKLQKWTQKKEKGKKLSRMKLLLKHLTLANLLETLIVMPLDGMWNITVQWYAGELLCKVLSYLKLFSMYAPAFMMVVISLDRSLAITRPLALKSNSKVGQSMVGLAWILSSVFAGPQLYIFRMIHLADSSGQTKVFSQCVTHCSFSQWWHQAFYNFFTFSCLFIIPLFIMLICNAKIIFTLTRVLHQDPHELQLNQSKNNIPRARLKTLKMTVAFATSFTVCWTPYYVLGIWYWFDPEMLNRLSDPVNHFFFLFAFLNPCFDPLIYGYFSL
Outline: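 Agonist activity was measured as intracellular calcium flux in HEK293 cells engineered to stably express human GnRHR. After dye loading for 1 hour at 37 C, compounds in DMSO were added and fluorescence was followed for 3 minutes.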

[4] = target: KiSS-1 receptor (Homo sapiens) (UniProt Q969F8); test: Human kisspeptin (KISS1R) small molecule agonists, calcium flux assay in KISS1R-HEK293 cells (AID 1920064; active = well fitted curve in the direction sought with a large enough effect in the repeat runs; an effect the other way counts as inactive or inconclusive; also: potency is read from the fitted curve at half-maximal effect)
Sequence of KiSS-1 receptor (Homo sapiens) (Q969F8 whole entry, looked up): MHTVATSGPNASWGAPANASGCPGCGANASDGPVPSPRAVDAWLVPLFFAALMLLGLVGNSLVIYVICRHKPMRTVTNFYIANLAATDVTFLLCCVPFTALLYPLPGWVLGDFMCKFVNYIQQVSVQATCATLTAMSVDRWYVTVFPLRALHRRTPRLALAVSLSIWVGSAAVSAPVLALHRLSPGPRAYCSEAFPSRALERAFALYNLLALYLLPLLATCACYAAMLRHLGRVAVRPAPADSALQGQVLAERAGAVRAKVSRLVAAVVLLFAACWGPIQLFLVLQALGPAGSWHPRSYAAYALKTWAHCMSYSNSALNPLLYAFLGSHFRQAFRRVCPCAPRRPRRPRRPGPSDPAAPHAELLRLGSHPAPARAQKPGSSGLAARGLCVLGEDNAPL
Outline: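 Agonist activity is monitored as intracellular calcium rise in engineered HEK293 cells carrying human KISS1R. Cells are dye-loaded for 1 h at 37 C before compound addition, and fluorescence is recorded for 3 min.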

[5] = p53 small molecule agonists, cell-based qHTS assay with human liver microsomes (AID 1963577);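 also: p53 response element beta-lactamase reporter cells with liver microsomes plus NADPH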
Outline: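 HLM-supplemented p53RE-bla reporter assay: 16 h compound exposure at 37 C, microsomes and NADPH each 0.5 mg/mL final, read by fluorescence intensity.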

[6] = p53 small molecule agonists, cell-based qHTS assay with human liver microsomes: qHTS cell viability counter screen (AID 1963579); also: nearly all actives have a fitted effect of over 45% in size; also: potency is read from the fitted curve at half-maximal effect
Outline: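 Viability of p53RE-bla cells is measured as CellTiter-Glo luminescence following a 16 h, 37 C incubation with compound, liver microsomes from human donors and NADPH.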

[7] = p53 small molecule agonists, cell-based qHTS assay with rat liver microsomes: qHTS cell viability counter screen (AID 1963580); also: nearly all actives have a fitted effect of over 45% in size
Outline: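 Counter screen for cytotoxicity under metabolic activation: rat liver microsomes and NADPH, 0.5 mg/mL final each, added with compounds to p53RE-bla HCT-116 cells; 16 h at 37 C, then ATP luminescence read.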

[8] = p53 small molecule agonists, cell-based qHTS assay: qHTS cell viability counter screen (AID 1963581); also: nearly all actives have a fitted effect of over 45% in size; also: potency is read from the fitted curve at half-maximal effect
Outline: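 Viability was counter-screened in parallel with the p53 agonist reporter by measuring intracellular ATP luminescence in the same HCT-116 p53RE-bla wells after 16 h compound treatment at 37 C.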

[9] = target: Muscarinic acetylcholine receptor M1 (Homo sapiens) (UniProt P11229); test: Cholinergic receptor muscarinic 1 (CHRM1) small molecule antagonists, cell-based qHTS assay (AID 1963588); also: nearly all actives have a fitted effect of over 40% in size
Sequence of Muscarinic acetylcholine receptor M1 (Homo sapiens) (P11229 whole entry, looked up): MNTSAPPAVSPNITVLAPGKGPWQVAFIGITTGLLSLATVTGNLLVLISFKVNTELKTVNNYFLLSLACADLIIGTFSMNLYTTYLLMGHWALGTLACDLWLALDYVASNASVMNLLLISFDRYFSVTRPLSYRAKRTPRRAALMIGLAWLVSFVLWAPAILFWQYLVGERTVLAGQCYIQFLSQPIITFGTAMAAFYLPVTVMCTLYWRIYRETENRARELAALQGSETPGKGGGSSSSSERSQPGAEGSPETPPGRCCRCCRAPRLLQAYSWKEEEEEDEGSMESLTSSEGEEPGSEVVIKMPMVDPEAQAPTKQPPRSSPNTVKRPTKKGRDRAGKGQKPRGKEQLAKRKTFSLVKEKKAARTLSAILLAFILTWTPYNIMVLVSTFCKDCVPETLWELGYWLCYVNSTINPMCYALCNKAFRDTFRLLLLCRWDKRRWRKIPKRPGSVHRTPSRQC
Outline: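 Compounds were tested at 15 concentrations in three independent runs. Dye-loaded CHRM1-CHO cells were exposed 5 min at room temperature before stimulation by acetylcholine added at 50nM. Intracellular calcium was read kinetically on FDSS for 3 min.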

[10] = target: Muscarinic acetylcholine receptor M1 (Homo sapiens) (UniProt P11229); test: Cholinergic receptor muscarinic 1 (CHRM1) small molecule agonists, cell-based qHTS assay (AID 1963589); also: nearly all actives have a fitted effect of over 35% in size; also: potency is read from the fitted curve at half-maximal effect
Outline: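 Cells were plated and incubated 18 h at 37 C/5% CO2, loaded with calcium dye for 1 h at 37 C, then treated with compounds in DMSO. Fluorescence was recorded kinetically at 1 sec intervals.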

[11] = cAMP Responsive Elements (CRE) small molecule antagonists, cell-based qHTS assay (AID 1963591; active = well fitted inhibition curve with a large enough effect in the signal ratio in the repeat runs, not every such curve was filed as active; the % refers to the signal ratio)
Outline: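 Cells (CRE-bla HEK 293T, DMEM with 10% dialyzed FBS and 25 mM HEPES) are seeded and incubated 18 h. Compounds are added with NKH477 agonist at 0.25 uM final for 3 h, then FRET substrate for 2 h.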

[12] = target: Beta-2 adrenergic receptor (Homo sapiens) (UniProt P07550); test: Adrenergic beta2 receptor (ADRB2) small molecule antagonists, cell-based qHTS assay (AID 1963592); also: series mostly up to about 92 µM; nearly all actives have a fitted effect of over 50% in size
Sequence of Beta-2 adrenergic receptor (Homo sapiens) (P07550 whole entry, looked up): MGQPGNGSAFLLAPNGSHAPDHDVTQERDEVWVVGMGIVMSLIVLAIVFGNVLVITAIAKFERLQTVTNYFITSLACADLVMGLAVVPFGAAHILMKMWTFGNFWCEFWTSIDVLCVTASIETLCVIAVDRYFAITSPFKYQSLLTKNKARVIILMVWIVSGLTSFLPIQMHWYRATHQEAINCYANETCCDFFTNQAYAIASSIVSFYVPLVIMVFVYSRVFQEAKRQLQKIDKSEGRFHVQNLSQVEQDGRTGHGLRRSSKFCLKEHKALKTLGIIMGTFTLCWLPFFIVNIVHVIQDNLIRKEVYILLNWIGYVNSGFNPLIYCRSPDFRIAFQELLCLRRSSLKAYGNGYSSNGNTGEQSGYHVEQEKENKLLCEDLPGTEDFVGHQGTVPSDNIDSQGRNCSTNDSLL
Outline: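 Assay format: CHO-ADRB2 cells, 18-20hr seeding at 37C/5% CO2, then compound plus 1nM isoproterenol agonist mix for 0.5hr RT. Homogeneous time-resolved fluorescence cAMP detection after 1hr, expressed as 665/615 nm ratio.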

[13] = target: Beta-2 adrenergic receptor (Homo sapiens) (UniProt P07550); test: Adrenergic beta2 receptor (ADRB2) small molecule agonists, cell-based qHTS assay (AID 1963593);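 also: CHO cells stably overexpressing human ADRB2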
Outline: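 CHO cells stably over-expressing ADRB2 were plated overnight at 37C, then dosed with compounds plus a stimulation mix containing 100uM IBMX and 25uM Ro-20-1724 for 0.5hr at room temperature. cAMP was measured by HTRF competition, 1hr.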

[14] = target: D(2) dopamine receptor (Homo sapiens) (UniProt P14416); test: Dopamine D2 receptor (DRD2) small molecule agonists, cell-based qHTS assay (AID 1963594); also: nearly all actives have a fitted effect of over 35% in size
Sequence of D(2) dopamine receptor (Homo sapiens) (P14416 whole entry, looked up): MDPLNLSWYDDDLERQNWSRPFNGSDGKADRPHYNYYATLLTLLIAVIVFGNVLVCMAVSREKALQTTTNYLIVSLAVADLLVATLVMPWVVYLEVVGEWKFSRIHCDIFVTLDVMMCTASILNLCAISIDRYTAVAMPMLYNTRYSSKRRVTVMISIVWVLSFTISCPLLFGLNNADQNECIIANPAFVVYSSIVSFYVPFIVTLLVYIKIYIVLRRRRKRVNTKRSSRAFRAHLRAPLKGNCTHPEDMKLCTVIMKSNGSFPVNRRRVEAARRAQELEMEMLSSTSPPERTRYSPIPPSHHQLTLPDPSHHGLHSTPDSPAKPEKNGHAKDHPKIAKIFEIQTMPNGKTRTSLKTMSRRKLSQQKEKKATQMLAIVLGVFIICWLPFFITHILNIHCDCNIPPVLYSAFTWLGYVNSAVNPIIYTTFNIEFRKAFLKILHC
Outline: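 HEK293 cells stably expressing DRD2 were cultured 24 h at 37 C, then given Ro20-1724 (0.1 mM final) and compounds for 10 min at room temperature. NKH477 (200nM) was then added for 30 min. cAMP was read by HTRF.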

[15] = G protein-coupled receptor (GPCR) small molecule agonists, calcium flux assay: HEK293 wild type cell line counter screen (AID 1920065)
Outline: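 Seed cells, incubate 18 h (37 C, 5% CO2); add calcium dye, 1 h at 37 C; pin-transfer compounds, ATP control or DMSO; read fluorescence 480/540 nm each second for 3 min.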

[16] = p53 small molecule agonists, cell-based qHTS assay (AID 1963582; active = well fitted activation curve with a large enough effect in the signal ratio in the repeat runs, not every such curve was filed as active; the % refers to the signal ratio)
Outline: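 Cells carrying a p53-responsive bla reporter are treated with test compounds for 16 h at 37 C; beta-lactamase activity is then detected with LiveBLAzer B/G FRET substrate after 2 h at room temperature.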

[17] = target: 5-hydroxytryptamine receptor 2A (Homo sapiens) (UniProt P28223); test: 5-hydroxytryptamine receptor 2A (HTR2A) small molecule antagonists, cell-based qHTS assay (AID 1963586); also: nearly all actives have a fitted effect of over 45% in size
Sequence of 5-hydroxytryptamine receptor 2A (Homo sapiens) (P28223 whole entry, looked up): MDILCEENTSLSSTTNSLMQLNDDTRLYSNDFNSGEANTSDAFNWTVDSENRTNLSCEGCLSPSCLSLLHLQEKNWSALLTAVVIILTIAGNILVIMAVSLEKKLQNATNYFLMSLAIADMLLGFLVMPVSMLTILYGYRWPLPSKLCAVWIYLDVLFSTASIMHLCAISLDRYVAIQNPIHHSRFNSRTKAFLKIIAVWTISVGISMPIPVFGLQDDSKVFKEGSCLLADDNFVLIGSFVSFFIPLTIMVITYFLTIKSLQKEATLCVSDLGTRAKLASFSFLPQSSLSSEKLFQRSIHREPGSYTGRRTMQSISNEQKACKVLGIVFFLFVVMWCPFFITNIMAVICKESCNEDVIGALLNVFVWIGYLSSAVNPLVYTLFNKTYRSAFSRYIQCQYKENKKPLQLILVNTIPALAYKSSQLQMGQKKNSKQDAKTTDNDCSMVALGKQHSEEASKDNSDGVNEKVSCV
Outline: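 CHO cells stably expressing human HTR2A were plated for 18 h at 37 C, then loaded with calcium dye for 1 h. Compounds were preincubated 5 min at room temperature before DOI (4 nM solution) was added. Kinetic fluorescence was read for 3 min.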

[18] = target: 5-hydroxytryptamine receptor 2A (Homo sapiens) (UniProt P28223); test: 5-hydroxytryptamine receptor 2A (HTR2A) small molecule agonists, cell-based qHTS assay (AID 1963587); also: nearly all actives have a fitted effect of over 30% in size; also: potency is read from the fitted curve at half-maximal effect
Outline: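 HTR2A-CHO cells, plated 18 h at 37 C/5% CO2, dye-loaded 1 h at 37 C; compounds in DMSO added by pin tool (agonist mode). Intracellular calcium flux read as kinetic fluorescence on FDSS over 2 min at 1 s intervals.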

[19] = cAMP Responsive Elements (CRE) small molecule agonists, cell-based qHTS assay (AID 1963590)
Outline: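 Cells carrying a CRE-driven beta-lactamase reporter (HEK 293T) are seeded, incubated overnight (18 h), and treated with test compounds for 3 h at 37 C; reporter activity is then detected with a FRET substrate after 2 h at room temperature.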

[20] = target: D(2) dopamine receptor (Homo sapiens) (UniProt P14416); test: Dopamine D2 receptor (DRD2) small molecule antagonists, cell-based qHTS assay (AID 1963595; active = well fitted inhibition curve with a large enough effect in the signal ratio in the repeat runs, with a control signal flat; the % refers to the signal ratio)
Outline: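 HTRF cAMP read-out at 665 and 620 nm emission (340 nm excitation). Antagonist mode: compounds were tested against 12 nM quinpirole in DRD2-HEK293 cells, with 200 nM NKH477 raising cAMP and 0.1 mM Ro20-1724 blocking its breakdown.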

Measured: Potency

O=C(OC1CCCCC1)c1ccccc1C(=O)OC1CCCCC1
inactive: [1] | [2] | [3] | [4] | [5] | [6] | [7] | [8] | [9] | [10] | [11] | [12] | [13] | [14]

CCOc1ccc(C(C)(C)COCc2cccc(Oc3ccccc3)c2)cc1
inactive: [1] | [2] | [3] | [15] | [5] | [6] | [7] | [16] | [17] | [18] | [9] | [10] | [19] | [11] | [12] | [14] | [20]

CC(Cl)(Cl)Cl
inactive: [1] | [2] | [3] | [15] | [5] | [7] | [8] | [16] | [19] | [11] | [12] | [14] | [20]

O=C1C(Cl)C(CCl)CN1c1cccc(C(F)(F)F)c1 (centres undefined)
inactive: [1] | [2] | [3] | [15] | [5] | [6] | [7] | [16] | [17] | [18] | [9] | [10] | [12] | [14] | [20]

COC(=O)C1(O)c2ccccc2-c2ccccc21
inactive: [1] | [2] | [3] | [15] | [5] | [6] | [7] | [8] | [16] | [18] | [9] | [10] | [19] | [11] | [12] | [14] | [20]

COP(=O)(OC)O/C(C)=C/C(=O)N(C)C
inactive: [1] | [2] | [3] | [4] | [6] | [7] | [8] | [16] | [17] | [18] | [9] | [10] | [19] | [11] | [12] | [13] | [14] | [20]

OP(O)c1ccccc1
inactive: [1] | [2] | [3] | [4] | [5] | [6] | [7] | [8] | [16] | [17] | [18] | [9] | [10] | [19] | [12] | [20]

CCN[C@@H](C)Cc1cccc(C(F)(F)F)c1
inactive: [1] | [2] | [3] | [4] | [6] | [7] | [19] | [11] | [20]

CCN(CC)C(=S)[S-].CCN(CC)C(=S)[S-].[Zn+2]
active: [1] 0.481 µM | [2] 2.41 µM | [3] 9.69 µM | [4] 19.3 µM | [6] 3.21 µM | [8] 4.54 µM | [18] 19.3 µM | [10] 13.7 µM
inactive: [17] | [9] | [20]

CCC(C(N)=O)N1CCCC1=O (centres undefined)
inactive: [1] | [2] | [3] | [15] | [5] | [6] | [7] | [8] | [17] | [18] | [9] | [10] | [19] | [11] | [13] | [14] | [20]

CC(Oc1cccc(Cl)c1)C(=O)O (centres undefined)
inactive: [1] | [2] | [3] | [4] | [5] | [6] | [7] | [8] | [16] | [17] | [18] | [10] | [11] | [12] | [13] | [14] | [20]

CCC(COC(=O)c1cc(OC)c(OC)c(OC)c1)(c1ccccc1)N(C)C (centres undefined)
inactive: [1] | [2] | [3] | [15] | [5] | [6] | [7] | [8] | [16] | [17] | [18] | [9] | [10] | [12] | [20]
